About 83,000 compounds went through this panel and 20% of them were active in at least one assay; those are over-represented in the sample as a whole.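 Cells were grown in 96-well plates and exposed to the test compound at a single concentration for 48 hours; results are reported as percent growth, with values below 10 considered active.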 Values without a mark were called inactive. Activity calls are given as the source filed them.
Experiments:
Test in all cases: NCI-60 one-dose screen, 48 h (100 = growth as untreated, 0 = no growth, -100 = all killed)
Settings in all cases: 10 µM unless noted
DU-145 prostate = system: DU-145 prostate
K-562 leukemia = system: K-562 leukemia
MALME-3M melanoma = system: MALME-3M melanoma
MDA-MB-231 breast = system: MDA-MB-231 breast
RXF 393 renal = system: RXF 393 renal
SF-268 CNS = system: SF-268 CNS
SF-295 CNS = system: SF-295 CNS
SF-539 CNS = system: SF-539 CNS
UACC-257 melanoma = system: UACC-257 melanoma
M14 melanoma = system: M14 melanoma
HCT-15 colon = system: HCT-15 colon
HT29 colon = system: HT29 colon
SNB-75 CNS = system: SNB-75 CNS
SNB-19 CNS = system: SNB-19 CNS
U251 CNS = system: U251 CNS
PC-3 prostate = system: PC-3 prostate
SK-MEL-5 melanoma = system: SK-MEL-5 melanoma
UACC-62 melanoma = system: UACC-62 melanoma
LOX IMVI melanoma = system: LOX IMVI melanoma
SK-MEL-28 melanoma = system: SK-MEL-28 melanoma

Row | Compound | growth (DU-145 prostate) | growth (K-562 leukemia) | growth (MALME-3M melanoma) | growth (MDA-MB-231 breast) | growth (RXF 393 renal) | growth (SF-268 CNS) | growth (SF-295 CNS) | growth (SF-539 CNS) | growth (UACC-257 melanoma) | growth (M14 melanoma) | growth (HCT-15 colon) | growth (HT29 colon) | growth (SNB-75 CNS) | growth (SNB-19 CNS) | growth (U251 CNS) | growth (PC-3 prostate) | growth (SK-MEL-5 melanoma) | growth (UACC-62 melanoma) | growth (LOX IMVI melanoma) | growth (SK-MEL-28 melanoma)
1 | Cc1nc(C)c(C)nc1C | 108% | 93.1% | 102% | 108% | 120% | 105% | 107% | 104% | 88.1% | 101% | 109% | 97% | 101% | 99.2% | 96.7% | 98.3% | 102% | 101% | 101% | 113%
2 | Cc1cnc(SCc2ccc(Cl)cc2Cl)nc1Nc1ccc(Cl)c(Cl)c1 | 95.1% | 69.3% | 103% | 88.3% | 97.4% | 90.5% | 92.8% | 105% | 91.4% | 98.7% | 99.8% | 85.1% | 85.4% | 96.7% | 93.9% | 71.6% | 93.4% | 53.4% | 81.2% | 111%
3 | Cc1cc(O)cc(O)c1N=NC1=NCCS1 | 103% | 89.7% | 94.3% | 97.1% | 123% | 94.6% | 101% | 100% | 101% | 98% | 102% | 95.7% | 81.7% | 107% | 105% | 107% | 111% | 99.5% | 97.2% | 98.5%
4 | O=c1c2ccccc2oc2ccc(OCCCCCCN3CCCCCC3)cc12 | 65.6% | 2.32% (active) | -47.2% (active) | 43.7% | 36.8% | 61.7% | 38.9% | 54.9% | 2.49% (active) | -32% (active) | 7.65% (active) | 8.09% (active) | 88.7% | 58.3% | 38.9% | 34% | -36.7% (active) | -53.4% (active) | 19.1% | 38.5%
5 | COc1ccccc1N1CCN(CCCOc2ccc(C(=O)/C=C3/C(=O)Nc4ccccc43)cc2)CC1 | 81.8% | 17.6% | 66.5% | 57% | 72.4% | 86.9% | 71.1% | 81.5% | 90.2% | 66% | 74.7% | 25.8% | 85.1% | 84.6% | 64.1% | 40.9% | -36.1% (active) | 56.1% | 55.5% | 86.1%
6 | NCCCn1c2c(c3cc(-c4ccn[nH]4)ccc3c1=O)C(=O)c1ccccc1-2 | 33.8% | 6.99% (active) | 75.2% | 68.1% | 79.5% | 52.8% | 61.7% | 75.2% | 102% | 74.8% | 31.2% | 9.31% (active) | 42.2% | 55% | 37.1% | 50% | 58.4% | 78% | 47.1% | 111%
7 | CC(C)C1=C[C@@]23CC[C@H]4[C@](C)(COCCC#N)CCC[C@]4(C)[C@H]2C[C@@H]1[C@@H]1[C@H]3[C@@H](OCCC#N)CC[C@@H]1OCCC#N | 51.4% | 20.2% | 61.4% | 59.5% | 11.8% | 48.4% | 28.7% | 52.8% | 40.9% | 31.4% | 22.8% | 12.1% | 80.3% | 50.3% | 29.1% | 9.6% (active) | 39.1% | 45.3% | 40.1% | 48.7%
8 | CCCn1cc(/C=N\N=C2\C(=O)Nc3ccc(C)cc32)c2ccccc21 | 66.4% | 17.6% | 51.7% | 34.4% | 11.4% | 46.6% | 71.1% | 33.9% | 58.8% | 56.3% | 23% | 17.1% | 85.6% | 63.3% | 40% | 18% | 49.1% | 40.4% | 4.42% (active) | 59.4%
9 | C=C1C(=O)O[C@H]2[C@H]1CC/C(COC(=O)CCC(=O)OC/C1=C/CC[C@@]3(C)O[C@H]3[C@H]3OC(=O)C(=C)[C@@H]3CC1)=C\CC[C@@]1(C)O[C@@H]21 | 18.7% | 3.55% (active) | -5.56% (active) | -0.376% (active) | -71.4% (active) | 78.8% | 98.4% | 16.6% | 21.4% | 1.21% (active) | 0.631% (active) | 27.2% | 76.5% | 94.3% | 72.9% | 60% | 61.4% | 13.2% | 26.2% | 4.61% (active)
10 | COc1ccc2c(c1)Oc1nc(N)c(C#N)c(N)c1C2Sc1ccc(O)cc1 (stereo not given) | 105% | 14.6% | 70.8% | 79.4% | 90.8% | 95% | 104% | 99.4% | 105% | 103% | 65.7% | 102% | 89.7% | 106% | 86.5% | 95.9% | 90.3% | 101% | 87.4% | 105%
11 | CCN(CC)CC#CCOC(=O)[C@]1(C)CCC[C@]2(C)[C@H]3C[C@H]4C(C(C)C)=C[C@]3(CC[C@H]21)[C@@H]1C(=O)CCC(=O)[C@@H]14 | 71% | 18.6% | 45.3% | 69% | 15.3% | 68.9% | 59.6% | 66.8% | 56.9% | 51.4% | 42.7% | 5.05% (active) | 55.4% | 70.4% | 38.3% | 25% | 58.8% | 70.5% | 38.7% | 66.2%
12 | O=C(O)C(C(=O)O)c1cccc2ccccc12 | 105% | 93.8% | 107% | 108% | 107% | 98% | 101% | 94.5% | 88.1% | 101% | 104% | 94.9% | 99.3% | 98.3% | 99.5% | 100% | 103% | 96.8% | 97.4% | 111%
13 | N#C/C(=C/c1ccc(O)c([N+](=O)[O-])c1)c1nc(-c2ccc([N+](=O)[O-])cc2)cs1 | 60.3% | 19.5% | 30.5% | 39.5% | 77.7% | 50.5% | 29.6% | 47.2% | 20.2% | 41.5% | 24.7% | 52.7% | 80.5% | 34.5% | 22.1% | 29.9% | 5.51% (active) | -17.2% (active) | 38.2% | 35.5%
14 | O=C1NC(SCc2ccc(F)cc2)=N/C1=C/c1cccc(OCc2ccc(Cl)cc2)c1 | 80.6% | 58.5% | 88.1% | 18.3% | 55% | 74.3% | -33.6% (active) | 14.1% | 95.8% | 63.9% | 72.1% | 68.1% | 50.7% | 33.4% | -41.2% (active) | 77.5% | 83% | 72% | 24.7% | 91.2%
15 | CS(=O)(=O)O[C@@H]1C(=O)N(c2cc3c4ccccc4ccc3c3ccccc23)[C@H]1c1ccc(F)cn1 | 11.5% | 10.3% | 74.2% | 50.1% | 18.6% | 43.4% | 9.48% (active) | 15.7% | 41.7% | 30.2% | 29.1% | 3.71% (active) | -0.245% (active) | 38.3% | 29.5% | 34.7% | 13.6% | 34% | 34.2% | 68.6%

From PubChem BioAssay (NCI)
